Measurements taken from PubChem BioAssay AID1851 (National Center for Advancing Translational Sciences (NCATS), 2009).
Several values for one entry are separate records, joined by “and”; a condition that tells them apart may be missing. Equal values may be shown once. Hit rate of the full screen: of about 16,000 compounds, about 5,100 (32%) were called active. Not shown: some 25% with an inconclusive outcome. Calls come from the whole dose curve; as a rule, active = well fitted curve in the direction sought with a large enough effect; inconclusive = small, poorly fitted or top-dose-only effect, or effect the other way; inactive = no such curve, though single readings can be large or run the other way. Some of the results follow.

These molecules were tested against Cytochrome P450 3A4 (Homo sapiens) (UniProt P08684) (assay: Cytochrome panel assay with activity outcomes). Conditions: recombinant CYP, pro-luciferin dealkylation, luminescence, p450-cyp3a4; series mostly up to 57.1 µM.
Sequence of Cytochrome P450 3A4 (Homo sapiens) (P08684 whole entry, looked up): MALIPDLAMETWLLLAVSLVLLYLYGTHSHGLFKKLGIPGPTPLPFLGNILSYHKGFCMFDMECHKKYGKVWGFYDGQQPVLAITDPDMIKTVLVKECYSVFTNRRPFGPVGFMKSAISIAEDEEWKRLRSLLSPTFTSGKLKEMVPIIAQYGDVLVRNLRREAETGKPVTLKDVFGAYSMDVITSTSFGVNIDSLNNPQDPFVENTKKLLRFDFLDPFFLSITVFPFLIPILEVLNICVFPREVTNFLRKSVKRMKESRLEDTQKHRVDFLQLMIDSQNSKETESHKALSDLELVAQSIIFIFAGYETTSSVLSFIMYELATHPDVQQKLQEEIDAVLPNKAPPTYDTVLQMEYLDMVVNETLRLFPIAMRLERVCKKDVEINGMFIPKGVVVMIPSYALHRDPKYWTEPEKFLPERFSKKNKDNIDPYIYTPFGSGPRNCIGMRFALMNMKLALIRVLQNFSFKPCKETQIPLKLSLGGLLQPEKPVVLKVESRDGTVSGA
% is set by controls: 0 for no effect and ±100 for the full control effect.

| SMILES | activity, negative = inhibition | AC50 |
| --- | --- | --- |
| NC/C=C\C(=O)O | – | inactive |
| CN1[C@@H]2CC[C@H]1CC(OC(c1ccccc1)c1ccccc1)C2 (stereo partly drawn) | – | inactive |
| O=C(C[C@@H]1C=Cc2ccccc2N1C(=O)c1ccccc1)c1ccccc1 | – | 3.98 µM (active) |
| COc1ccc(NC(=O)N2CCCC3(CCN(C(=O)c4csnn4)CC3)C2)cc1 | – | 15.8 µM (active) |
| CCn1c2ccccc2c2nnc(NCCCO)nc21 | -11.6% [at 11.4 µM] (inactive) | – |
| O=C(O)CC1(C(=O)O)CCCCC1 | -15.2% [at 11.4 µM] (inactive) | – |
| C[C@H]1CC[C@H]2C(=O)N[C@H](Cc3ccccc3)C(=O)N2[C@@H]1c1ccccc1 | – | 2.51 µM (active) |
| COc1ccccc1NC(=O)COC(=O)c1ccc(S(=O)(=O)NCc2ccco2)cc1 | – | 28.2 µM (active) |
| Cc1ccccc1S(=O)(=O)O[C@@H]1NS(=O)(=O)c2ccccc21 | -3.69% [at 11.4 µM] (inactive) | – |
| CCCCc1cc2ccccc2c(OCCN(C)C)n1 | -17.9% [at 25.6 µM] (inactive) | – |
| CCC/C=C(\CCC)C(NS(=O)(=O)c1ccc(Cl)cc1)c1ccccc1 (stereo not drawn) | – | 7.94 µM (active) |
| C[C@@H](CN1c2ccccc2Sc2ccccc21)N(C)C | – | inactive |
| CCOC(=O)C1=C(C)NC(=S)NC1c1cccc(O)c1 (stereo not drawn) | – | 1 µM (active) |
| C=CCn1c(SCC(=O)Nc2ncc(Cc3ccc(Br)cc3)s2)nnc1-c1ccncc1 | – | 1.41 µM (active) |
| CC(=O)n1nc(-c2ccco2)nc1N | – | inactive |
| CCOC(=O)CSc1nc(-c2ccccc2)nc2ccccc12 | – | inactive |
| CN1CCN(CC(O)c2ccccc2)CC1 (stereo not drawn) | – | inactive |
| N#Cc1ccccc1-c1ccc2ncnc(NCCN3CCOCC3)c2c1 | – | 10 µM (active) |
| CN1CCc2c(c3c(n2C)CCN(C)[C@H]3c2ccccc2F)[C@@H]1c1ccccc1F | – | 7.94 µM (active) |
| C/C(C[n+]1ccccc1)=N\N=C(N)N | 2.37% [at 11.4 µM] (inactive) | – |
| O=C(O)c1ccccc1Nc1ccccc1 | – | inactive |
| Cc1cc2nc3c(=O)[nH]c(=O)nc-3n(CC(O)C(O)C(O)CO)c2cc1C (stereo not drawn) | -18.2% [at 25.6 µM] (inactive) | – |
| CCc1nc2c(c(SC)nn2-c2ccccc2)c(N)c1C(=O)OC | -21.9% [at 11.4 µM] (inactive) | – |
| Cc1ccc(CNC(=O)C2CCCN2C(=O)NCc2ccccc2)cc1 (stereo not drawn) | – | 3.55 µM (active) |

| SMILES | activity, negative = inhibition | AC50 |
| --- | --- | --- |
| O=c1c(-c2cccs2)nc2cnc(N3CCNCC3)nc2n1C1CC1 | – | 6.31 µM (active) |
| O=C(O)/C=C\C(=O)Nc1ccc2c(c1)C(=O)c1cc(F)ccc1-2 | – | 3.16 µM (active) |
| Clc1cccc(Oc2cnc3ccccc3n2)c1 | – | inactive |
| Cc1ccccc1CS(=O)(=O)Cc1ccc(C(=O)NCc2cccnc2)o1 | – | 0.891 µM (active) |
| CCOc1ccccc1NC(=O)C1Cc2ccccc2CN1S(C)(=O)=O (stereo not drawn) | -25.2% [at 11.4 µM] (inactive) | – |
| Cc1nn(C)cc1C(=O)NNC(=S)Nc1ccccc1 | 3.36% [at 2.29 µM] (inactive) | – |
| CCOC(=O)c1cnn(CCOC(=O)C(C)(C)C)c1NC(=O)C(C)(C)C | – | 12.6 µM (active) |
| Cc1noc(NS(=O)(=O)c2ccc(N/C=C/C(=O)c3ccc4c(c3)OCO4)cc2)c1C | – | 11.2 µM (active) |
| Cc1nc2nc(-c3ccc(Cl)cc3)nn2c(C)c1Cl | – | inactive |
| Cc1cccc(CSc2cccc3cccnc23)c1 | – | inactive |
| CCC(Sc1nc2cc3c(cc2c(=O)n1Cc1ccco1)OCO3)C(=O)Nc1ccccc1OC (stereo not drawn) | – | 1.58 µM (active) |
| O=C(O)[C@H](Cc1ccc(O)c([N+](=O)[O-])c1)N1C(=O)c2ccccc2C1=O | 6.92% [at 11.4 µM] (inactive) | – |
| CC(C)(C)Nc1nc(N2CCCC2)nc(N2CCCC2)n1 | 11.3% [at 2.29 µM] (inactive) | – |
| CCc1cc2c(nc1CC)CCN(CC/C(C)=N/O[C@@H](C)c1cn([C@H](CO)Cc3ccccc3)nn1)C2 | – | 3.16 µM (active) and 3.98 µM (active) |
| O=C(O)CCSCc1ccccc1 | -12.2% [at 11.4 µM] (inactive) | – |
| O=c1cnc2cnc(Nc3ccccc3)nc2n1CCc1ccccc1 | – | inactive |
| N=C(N)SCc1cccc(-c2nc3ccccc3c(=O)o2)c1 | -20.1% [at 11.4 µM] (inactive) | – |
| CCCC[C@@H]1C[C@H]1C(NC(=O)c1ccccc1)c1ccc(Cl)cc1 (stereo partly drawn) | – | 3.98 µM (active) |
| O=C(O)c1cc2ccccc2c(S(=O)(=O)O)c1O | 1.86% [at 11.4 µM] (inactive) | – |
| CN(Cc1cc2ccccc2[nH]c1=O)S(C)(=O)=O | 5.8% [at 11.4 µM] (inactive) | – |
| c1ccc(Nc2ncnc3ccc(-c4ccoc4)cc23)cc1 | – | 15.8 µM (active) |
| CN(C)c1ccc(-c2nccc(NCc3cccs3)n2)cc1 | – | 12.6 µM (active) |
| Cc1cc(=O)[nH]c2ccccc12 | – | inactive |
| O=C(NCc1ccco1)c1nc2c(nnn2Cc2cccc(Cl)c2)c(=O)[nH]1 | – | inactive |

| SMILES | activity, negative = inhibition | AC50 |
| --- | --- | --- |
| Cn1nnnc1SCc1ccc(C(=O)Nc2ccc(Br)cc2)cc1 | – | inactive |
| Cc1ccc(-n2[nH]c(C)c(C=Nc3ccc4[nH]c(=O)[nH]c4c3)c2=O)cc1C | – | 14.1 µM (active) |
| COC(=O)C1CCC(C)(C(=O)Nc2ccccc2)C1(C)C (stereo not drawn) | -9.58% [at 11.4 µM] (inactive) | – |
| O=S(=O)(c1ccccc1)N1CCC2(CCCN(Cc3ccncc3)C2)CC1 | – | 3.98 µM (active) |
| CC(C)N=C(N)/N=C(\N)Nc1ccc(Cl)cc1 | – | inactive |
| CC1(C)O[C@H]2[C@@H](O1)[C@@H](On1nnc3ccc(Cl)cc31)O[C@@H]2[C@@H]1COC(C)(C)O1 | -24.7% [at 11.4 µM] (inactive) | – |
| CCCc1cc2c(n1Cc1ccc(OC)cc1)C(C)C1CN(C(=O)c3ccccc3)C(C)(C(=O)OC)C21 (stereo not drawn) | – | 3.16 µM (active) |
| OC(CNCc1ccc(F)cc1)(c1ccc(F)cc1)c1ccc(F)cc1 | – | 2 µM (active) |
| O=C(O)/C=C(/C(=O)O)[C@]12CCN3CC4=CCO[C@@H]5CC(=O)N[C@@H]1[C@H]5[C@H]4C[C@H]32 | 2.64% [at 11.4 µM] (inactive) | – |
| Cc1cc(N2C(=O)C(O)=C(C(=O)c3ccco3)C2c2ccc(O)cc2)no1 (stereo not drawn) | – | inactive |
| CCCCOc1ccc(CN2CCC(O)CC2)cc1 | – | inactive |
| COCCCN1C(=O)C(=O)/C(=C(/O)c2ccc(OC(C)C)c(C)c2)C1c1ccncc1 (stereo not drawn) | – | inactive |
| Cc1nc(N=Nc2cc(S(=O)(=O)O)ccc2S(=O)(=O)O)c(COP(=O)(O)O)c(C=O)c1O | – | inactive |
| CCn1c(COc2ccc(C)cc2)nnc1SCc1ccc(C#N)cc1 | – | 2 µM (active) |
| COc1ccc(/C=N/NC(N)=S)cc1OC(=O)c1cccc2ccccc12 | – | 2.24 µM (active) |
| CN1CCN(S(=O)(=O)c2cc([N+](=O)[O-])ccc2N2CCCCCC2)CC1 | – | 0.794 µM (active) |
| CCOc1ccccc1Nc1ccc(N)cc1S(=O)(=O)O | -9.59% [at 11.4 µM] (inactive) | – |
| CCOC(=O)c1cc(-c2ccccc2)sc1NC(=O)C(C)(C)C | – | inactive |
| COCC(C)n1c(C)cc(C(=O)CSc2nnc(Nc3ccccc3F)s2)c1C (stereo not drawn) | – | 1.58 µM (active) |
| Cc1cccc(NC(=O)CCCN2C(=O)c3cccc4cccc(c34)C2=O)c1 | – | 2.24 µM (active) |
| CN(C)[C@@H]1C(=O)C(C(N)=O)=C(O)[C@]2(O)C(=O)C3=C(O)c4c(O)ccc(Cl)c4[C@H](O)[C@H]3C[C@@H]12 | – | inactive |
| O=C1NCC2(CCN(CCc3ccccc3)CC2)O1 | – | inactive |
| O=C(O)CCCCCNC(=O)c1ccccc1Br | – | inactive |
| Cc1nc2cnc(Oc3ccccc3)nc2n(Cc2cccs2)c1=O | – | 10 µM (active) |

| SMILES | activity, negative = inhibition | AC50 |
| --- | --- | --- |
| COc1cc(/C=N\Nc2ccc([N+](=O)[O-])cc2)ccc1OCC(=O)Nc1ccc(C)c(C)c1 | – | 3.98 µM (active) |
| CSCC[C@@H]1NC(=O)C/C=C\[C@@H](C)COC(=O)[C@@H](C)COC1=O | -21.5% [at 11.4 µM] (inactive) | – |
| O=C1/C(=C\c2ccccn2)SC(=S)N1Nc1ncc(C(F)(F)F)cc1Cl | – | 3.16 µM (active) |
| COc1ccc(/C=C/C(=O)Oc2cccc(/C=N/NC(=O)COc3c(C)cccc3C)c2)cc1 | – | inactive |
| CCC(C)NC(=O)c1ccccc1NC(=O)Nc1ccccc1 (stereo not drawn) | – | inactive |
| Cc1ccc(NC(=O)c2cc(NC(=O)CCCC(=O)O)ccc2Cl)cc1Cl | – | inactive |
| O=S(=O)(N/N=C\c1ccc2c(c1)OCO2)c1ccc(Cl)cc1 | – | 3.98 µM (active) |
| Cc1oc(-c2ccccc2)cc1C(=O)Nc1ccc(N(C)C)cc1 | – | 17.8 µM (active) |
| COc1cccc(C2=CC(c3ccccc3)n3nnnc3N2)c1 (stereo not drawn) | – | inactive |
| CCN(CC)C(=O)N1CCN(C)CC1 | – | inactive |
| COc1ccc(-c2nc3cnc(Nc4cccc(OC)c4)nc3n(CCC#N)c2=O)cc1 | – | 3.98 µM (active) |
| O=C(c1ccncc1)N1CCC2(CCCN(C(c3ccccc3)c3ccccc3)C2)CC1 | – | 1 µM (active) |
| CCN(CC)C(=O)c1cc2cc([N+](=O)[O-])ccc2s1 | 20.4% [at 11.4 µM] (inactive) | – |
| Cc1sc2ncn(CC(=O)NCCCC(=O)N3CCN(c4ncccn4)CC3)c(=O)c2c1C | – | 14.1 µM (active) |
| Cc1ccc(S(=O)(=O)NC(=O)Nc2ncn[nH]2)cc1 | -2.15% [at 11.4 µM] (inactive) | – |
| O=C1c2ccccc2C(=O)N1CC(=O)N1c2ccccc2CCc2ccccc21 | – | 12.6 µM (active) |
| CCn1c(SCC(=O)c2ccc(OC)cc2)nnc1C1CC1 | – | 22.4 µM (active) |
| CCOCCCN1CC(C(=O)NCCc2ccc(C)cc2)CC1=O (stereo not drawn) | – | 15.8 µM (active) |
| CCCCOc1ccc(CC(=O)NO)cc1 | – | inactive |
| COC(=O)[C@@]1(Cc2ccc(F)cc2)[C@@H]2C(=CC(=O)[C@H]2CC(=O)C(=O)N(C)C)CN1C(=O)c1ccccc1 | – | 10 µM (active) |
| CC(=O)Nc1ccc(-c2cc(-c3ccc(NC(C)=O)cc3)nc(-c3ccccc3)n2)cc1 | -4.31% [at 2.29 µM] (inactive) | – |
